# Laboratory results as given in publication PMC4336329 (PLoS ONE, 2015).
# Screen size: about 310,000 compounds; about 14,000 (4.5%) showed an effect of 50% or more. Effects have a minus sign here. The list comes from a sample in which strong results are over-represented; it also holds similar structures and randomly drawn compounds.
# Target: human ether-à-go-go-related gene (hERG) potassium channel (human, UniProt Q12809)
# Test: primary screen, population patch clamp on CHO cells stably expressing hERG; higher = less effect of the substance
# 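Also: peak tail current of the secondary pulse compared with the same well before compound.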
# Chain of human ether-à-go-go-related gene (hERG) potassium channel (Q12809 whole entry, looked up): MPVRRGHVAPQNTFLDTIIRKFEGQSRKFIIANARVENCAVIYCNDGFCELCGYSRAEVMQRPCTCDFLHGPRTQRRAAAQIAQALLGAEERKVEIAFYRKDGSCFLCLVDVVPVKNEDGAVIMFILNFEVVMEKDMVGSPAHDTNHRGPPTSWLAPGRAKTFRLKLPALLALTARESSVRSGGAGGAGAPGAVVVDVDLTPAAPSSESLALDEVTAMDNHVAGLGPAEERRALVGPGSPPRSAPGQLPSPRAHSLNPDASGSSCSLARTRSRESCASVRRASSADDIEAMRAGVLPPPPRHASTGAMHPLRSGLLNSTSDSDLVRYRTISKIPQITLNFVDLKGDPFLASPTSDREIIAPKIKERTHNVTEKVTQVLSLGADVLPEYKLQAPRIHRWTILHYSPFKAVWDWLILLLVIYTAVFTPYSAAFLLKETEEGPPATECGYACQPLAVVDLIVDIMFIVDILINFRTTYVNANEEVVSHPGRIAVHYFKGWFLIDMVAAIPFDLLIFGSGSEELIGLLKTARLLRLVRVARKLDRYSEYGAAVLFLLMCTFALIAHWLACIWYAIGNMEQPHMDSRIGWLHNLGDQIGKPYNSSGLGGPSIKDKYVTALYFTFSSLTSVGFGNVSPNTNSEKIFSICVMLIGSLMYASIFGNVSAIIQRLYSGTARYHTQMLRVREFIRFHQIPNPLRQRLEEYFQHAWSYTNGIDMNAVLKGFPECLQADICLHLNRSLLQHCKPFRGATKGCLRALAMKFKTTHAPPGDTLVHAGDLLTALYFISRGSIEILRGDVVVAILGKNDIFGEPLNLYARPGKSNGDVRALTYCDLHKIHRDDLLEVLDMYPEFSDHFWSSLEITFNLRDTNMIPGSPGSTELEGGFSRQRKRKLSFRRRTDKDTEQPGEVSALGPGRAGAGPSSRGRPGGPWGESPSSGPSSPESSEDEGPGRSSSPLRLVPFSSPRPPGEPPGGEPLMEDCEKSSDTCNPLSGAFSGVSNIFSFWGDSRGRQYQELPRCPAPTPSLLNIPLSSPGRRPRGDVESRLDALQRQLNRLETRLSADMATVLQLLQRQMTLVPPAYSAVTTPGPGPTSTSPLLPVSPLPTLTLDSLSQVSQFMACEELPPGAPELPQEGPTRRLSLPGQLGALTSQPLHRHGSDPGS
row,SMILES,"hERG current change (%, negative = inhibition) at 10uM [%]"
1,N#C/C(=C\c1ccc(-c2nc3ccccc3s2)o1)C(N)=O,5.03
2,Cc1c(N2C(=O)/C(=C\c3ccccc3O)SC2=S)c(=O)n(-c2ccccc2)n1C,30.5
3,Cc1ccc(S(=O)(=O)c2nc(S(C)(=O)=O)sc2N2CCC3(CC2)OCCO3)cc1,-34.3
4,CCn1c(=O)cc(SCC(=O)NCCCN2CCN(c3ccccc3F)CC2)c2ccccc21,-62.2
5,O=C(NC1CCCCC1)C(c1ccc2ncccc2c1)N(Cc1ccc(F)cc1)C(=O)c1cccs1 (centres unmarked),-22
6,OC(COc1ccc(Br)cc1)CN1CCN(c2ccccc2)CC1 (centres unmarked),-21.2
7,O=C(c1ccc(-n2cccc2)cc1)N1CCN(Cc2ccccc2)CC1,-81.1
8,Cc1nc2c(-c3ccccc3)c(C)nn2c(C)c1CCC(=O)NCc1ccco1,-29.9
9,CCOc1ccc(NC(=O)CN2CCC(n3cnc4cc(F)ccc43)CC2)cc1,-74.3
10,CN(c1ccc(OCC(=O)N2CCOCC2)cc1)S(=O)(=O)c1ccc(F)cc1,-9.15
11,CC(=C1C(=O)c2ccccc2C1=O)N1CCN(c2ccc(F)cc2)CC1,-69.8
12,CCN1CCN(C2CCCCC2NS(=O)(=O)c2ccccc2)CC1 (centres unmarked),11.7
13,O=S(=O)(c1cccs1)N1CCN(CC(O)COc2cccc(Br)c2)CC1 (centres unmarked),-61.1
14,Cn1c(=O)cc(OCC(=O)NCCCN2CCN(c3ccccc3F)CC2)c2ccccc21,-45.4
15,O=C(O)C(=O)O.O=C(c1cccc(F)c1)N1CCN(Cc2cccc(Br)c2)CC1,-48.6
16,COc1ccc(N2CCN(CCCNC(=S)Nc3c(C)cccc3C)CC2)cc1,-52.4
17,COc1cc(NC(=O)Nc2ccccc2OC)c(OC)cc1NC(=O)CN1CCCCC1,1.04
18,CC(C)CC(C(=O)NC1CCCC1)N(Cc1ccc2c(c1)OCO2)C(=O)c1snc(C(N)=O)c1N (centres unmarked),-20.4
19,COc1ccc(C(=O)OCC[N+]2(C)CCOCC2)cc1.[I-],13.6
20,CCOc1cc(/C=C/c2nc3ccccc3c(=O)[nH]2)ccc1O,13.4
21,O=C(c1ccc(CN2CCOCC2)cc1)N1CCN(c2ccccc2)CC1,3.02
22,Cc1cccc(NC(=O)c2cc3c(s2)-c2c(C)cccc2OC3)n1,29.2
23,CN(C)CCCn1c(SCc2c(Cl)cccc2Cl)nnc1-c1ccncc1.O=C(O)C(=O)O,-0.471

row,SMILES,"hERG current change (%, negative = inhibition) at 10uM [%]"
1,CCN1CCN(CCCNC(=O)C2c3ccccc3C(=O)N(c3ccc(OC)cc3)C2c2ccc(OC)cc2)CC1 (centres unmarked),1.22
2,COC(=O)C1=C(c2ccc(OC(F)(F)F)cc2)C[C@@H]2CC[C@H]1N2C(=O)NCc1cccc2ccccc12,20.4
3,CC(C)Oc1ccc(C(=O)O)cc1,16.5
4,COc1ccc(C(=O)COC(=O)CNC(=O)c2ccc(OC)cc2)cc1,-52.6
5,O=C(NC1CC2CCC(C1)N2Cc1ccccc1)c1ccccc1Br (centres unmarked),-20.1
6,Cc1ccc(Nc2cc(C)c3c(O)cccc3n2)cc1C.Cl,19
7,Cc1ccc(C)c(N2CCN(CCCNC(=O)CCC(=O)N3CCOc4ccc(Cl)cc43)CC2)c1,-55.9
8,COc1ccccc1C(=O)NNC(=O)c1nn(Cc2ccccc2)c(=O)c2ccccc12,-14
9,Cn1c(SCc2nc3ccccc3s2)nnc1-c1cccs1,-36
10,COCc1ccc([C@@H]2C[C@H]3CN(Cc4cccc(Cl)c4)C(=O)[C@]34CCCN24)o1,-31
11,CC(=O)c1cnc(Nc2nc(C)c3ccccc3n2)nc1C,17.3
12,CCCN(CCC)CC(O)Cn1cc(/C=C/C(=O)c2cccs2)c2ccccc21 (centres unmarked),-30.7
13,CCC(=O)n1nc(-c2ccccc2)nc1NCc1ccccc1,10.9
14,O=[N+]([O-])c1cccc(CSC2=NCCN2S(=O)(=O)c2ccccc2)c1,-6.78
15,O=C(NC1CCN(Cc2ccccc2)CC1)c1ccccc1,-33.3
16,Cc1ccc(NC(=S)N(CCN2CCCCC2)Cc2ccco2)cc1Cl,-51.1
17,O=C(NCc1ccc2c(c1)OCO2)C1CCN(S(=O)(=O)c2ccc(Br)s2)CC1,-24
18,COC(=O)C(CC(C)C)NC(=O)c1ccc([N+](=O)[O-])cc1 (centres unmarked),-23.2
19,Cc1ncc(CN2CCN(Cc3ccc(F)cc3)C(CCO)C2)s1 (centres unmarked),9.56
20,N#Cc1cc([N+](=O)[O-])cnc1N(CCO)CCO,-1.1
21,OCC1CO1 (centres unmarked),15.8
22,CCCCN(C)CCNC(=O)CN1C(=O)CSc2ccc(S(=O)(=O)N3CCCCC3)cc21,-50.6
23,COC(=O)c1ccc(C)c(NC(=O)C2CC(=O)N(C3CCCC(C)C3C)C2)c1 (centres unmarked),-11.5

row,SMILES,"hERG current change (%, negative = inhibition) at 10uM [%]"
1,Cc1ccccc1CN1C[C@@H]2C[C@@H](c3cn[nH]c3-c3ccccc3)N3CCC[C@@]23C1=O,-5.95
2,CC1CC(C)CN(C(=O)c2nn(C)c3c2CS(=O)(=O)c2ccccc2-3)C1 (centres unmarked),-12.7
3,CC(C)(C)c1nc2c(Br)cc(Br)cc2c(=O)o1,18.9
4,Cc1ccc(S(=O)(=O)N2c3ccccc3NC(=O)CC2C)cc1 (centres unmarked),10.5
5,CCOC(=O)c1c(-c2ccc(C)cc2)csc1NC1=NS(=O)(=O)c2ccccc21,-1.41
6,Cc1cnc(C(=O)Nc2ccc(F)cc2)cn1,-0.2
7,Cc1cc(Nc2cccc(O)c2)c2ccccc2n1.Cl,-64.2
8,Cl.c1ccc(CN2CCN(c3nc(N4CCOCC4)c4ccccc4n3)CC2)cc1,-70.3
9,Nc1nc(Nc2cccc(F)c2)nc(N2CCOCC2)c1[N+](=O)[O-],-26.7
10,CN(c1ccccc1)c1nc(N2CCCC2)nc(-n2ccnc2)n1,-19.5
11,COC1CCCN(C(=O)c2ccc(OC3CCN(CCc4ccccc4)CC3)cc2)C1 (centres unmarked),-11.6
12,COc1ccc(CC(=O)NNS(=O)(=O)c2ccc(F)cc2)cc1OC,0.969
13,COc1ccc(CCNC(=O)Cn2nc(C)n3nc(-c4ccccc4)cc3c2=O)cc1OC,2
14,CCOc1ccc(N/C(N)=N/c2nc(CSc3nnc(C)s3)cc(=O)[nH]2)cc1,12.5
15,Cc1ccc2cc3c(NS(=O)(=O)c4cccc5nonc45)nn(CC(C)C)c3nc2c1,9.9
16,O=[N+]([O-])c1ccc(NC(=S)N/C(=N/CS(=O)(=O)c2ccccc2)c2ccccc2)cc1,-25.1
17,COc1ccccc1-c1cc(C(=O)NCCc2ccccc2)no1,5.18
18,CCOc1ccc(CNC(=O)CCCn2nc(CC)n3c(cc4occc43)c2=O)cc1,-24.7
19,CCCCc1ccc(NC(=S)N2CCN(C(=O)c3ccco3)CC2)cc1,-75.3
20,O=C(CO)N/N=C/c1ccccc1F,19.1
21,CCCn1c(-c2cc(OC)c(OC)c(OC)c2)nc2nc3ccccc3nc21,-37.5
22,COCCCn1c(C(=O)NC2CCCCC2C)cc2c(=O)n3cccc(C)c3nc21 (centres unmarked),-12
23,Cc1nccc2c1[nH]c1ccccc12,2.16

row,SMILES,"hERG current change (%, negative = inhibition) at 10uM [%]"
1,FC(F)(F)c1cccc(-c2nnc(-c3ccccc3)c(N3CCOCC3)n2)c1,-19.7
2,COc1ccc(C)cc1NC(=O)C(Sc1nnc2ccccn12)c1ccccc1 (centres unmarked),-67.7
3,CC1CCN(C(=S)SCc2nc(N)nc(Nc3ccccc3)n2)CC1,-2.72
4,Cc1sc2ncnc(N)c2c1C,4.12
5,O=C(NCCc1c[nH]c2ccccc12)/C(=C\c1cccnc1)NC(=O)c1ccccc1Br,-65.1
6,Cn1c(=O)c2c(SCC(=O)NCc3ccco3)nc(-c3ccccc3Cl)nc2n(C)c1=O,-1.4
7,CCCSc1nc(N)c(C#N)c(-c2ccc(C)cc2)c1C#N,15.7
8,O=C(NCc1ccncc1)C(=O)NCC1OCCCN1S(=O)(=O)c1cc(F)ccc1F (centres unmarked),4.86
9,CCCCn1c(=NC(=O)c2ccc3c(c2)OCO3)c(C#N)cc2c(=O)n3cccc(C)c3nc21,-5.68
10,Cc1cc(C(=O)Nn2c(-c3ccncc3)nc3ccccc3c2=O)ccc1[N+](=O)[O-],31.8
11,COC(=O)c1cccc(NS(=O)(=O)c2ccc(OC)cc2)c1C,-1.48
12,CC1CCN(Cc2c(C(=O)N/N=C/c3ccc(C(C)C)cc3)nnn2-c2nonc2N)CC1,20.2
13,Cc1ccc(-n2c(C)cc(C(=O)NS(=O)(=O)c3ccc(C)cc3)c2C)cc1,-30.8
14,CC(=O)Oc1ccc(C(=O)Nc2cccc3c2CCCC3)cc1,10.4
15,CC(=O)C(Sc1ccc2nnc(-c3cccnc3)n2n1)C(C)=O,-2.29
16,Cc1ccc(N(CC(=O)N2CCCCC2)S(=O)(=O)c2ccc(C)cc2)cc1,-20.9
17,CCOC(=O)C1CCN(CC(O)COC(CC)c2ccccc2)CC1.Cl (centres unmarked),-63.7
18,C/C(=N\NC(=O)C(O)(c1ccccc1)c1ccccc1)c1ccc(C)o1,-2.62
19,COc1ccc(OC)c(CN2CCN(S(=O)(=O)c3ccc(NC(C)=O)cc3)CC2)c1.O=C(O)C(=O)O,-3.01
20,CC(=O)c1ccc(S(=O)(=O)N(C)CC(=O)Nc2ccc(C)cc2)cc1,-0.949
